One may read the AC50 as the midpoint of the concentration-response curve, whichever way the signal moves.

Our source for the outcome and AC50 values is PubChem BioAssay (EPA / NIEHS).

Assay [1] can be described thus: TOX21_p53_BLA_p4_viability: Viability Assessment in the Tox21 HCT-116 p53 Agonism Beta-lactamase Assay, Phase 4 (AID 2283597).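 Note: hits lower the luminescence signal meaning cytotoxicity.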 In outline: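 In this multiplexed secondary endpoint, HCT116 cells (4000 per well, compound at 5 h, 16 h treatment) received CellTiter-Glo after the beta-lactamase read. Luminescence after 30 min RT reflects ATP, and falling signal marks cytotoxicity.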

Assay [2] concerns the target Cellular tumor antigen p53 (Homo sapiens) (UniProt P04637). Briefly: TOX21_p53_BLA_p5_ratio: Tox21 HCT-116 p53 Agonism Beta-lactamase Assay, Ratio, Phase 5 (AID 2283599). In outline: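 HCT-116 cells carrying a p53-inducible beta-lactamase reporter were seeded at 4000 cells/well and dosed after 5 h with compound in DMSO (217-fold dilution). After 16 h at 37C, CCF4-AM substrate was added for 2 h, and the 460/530 nm emission ratio was scored as gain-of-signal versus DMSO.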

Assay [3] in a line: TOX21_p53_BLA_p5_viability: Viability Assessment in the Tox21 HCT-116 p53 Agonism Beta-lactamase Assay, Phase 5 (AID 2283600). In outline: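 Here cell health was gauged by ATP levels in wells holding 4000 cells, each treated 16 h with DMSO-delivered compounds at 217-fold dilution; reduced luminescence marked toxicity.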
Assay [4] has as its target Cellular tumor antigen p53 (Homo sapiens) (UniProt P04637). Briefly: TOX21_p53_BLA_p4_ratio: Tox21 HCT-116 p53 Agonism Beta-lactamase Assay, Ratio, Phase 4 (AID 2283601). In outline:
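HCT116 cells carrying an inducible beta-lactamase reporter were plated at 4000 cells/well, rested 5 h, then exposed to compounds in DMSO (217-fold dilution) for 16 h at 37C. CCF4-AM substrate was loaded 2 h at room temperature; 460/530 nm emission ratio scored gain-of-signal versus DMSO.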

In assay [5] the test system is Thyroperoxidase (TPO), gene 54314. The assay can be described thus: CCTE_Simmons_AUR_rTPO: CCTE's Amplex UltraRed Assay for Thyroperoxidase (TPO) Inhibition, Simmons Lab (AID 2283662).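 Note: potency for loss of signal meaning inhibition of peroxidase activity.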 In outline: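 Rat thyroid microsomal TPO + 25 uM AUR in 200 mM K phosphate; cpd 5 nM–87.5 uM [final], 8 conc, 0.5% DMSO; 300 uM H2O2 starts rxn; 37C dark 30 min; endpoint FI 544/590 nm; n=3.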

A short description of assay [6]: CCTE_Simmons_CellTiterGLO_HEK293T: Viability Assessment in CCTE's Assays for Thyroperoxidase (TPO) Inhibition, Simmons Lab (AID 2283665).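 Note: cells exposed to compound for 24 h before readout; actives reduce ATP signal below DMSO vehicle meaning cytotoxicity.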 Summed up:
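Luciferase-coupled ATP content after 24 h exposure gives viability; 8-point series from 5 nM to 87.5 uM final in 0.5% DMSO. Human HEK293T cells, 1% FBS medium, three biological replicates, dichlone positive control.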
Background: In ATP-based viability assays light output follows the ATP content of the culture.

Assay [7] in a line: CEETOX_H295R_MTT_cell_viability: Viability Assessment in the CeeTox HT-H295R MTT Assay (AID 2283718; active = hit-call score of the fitted dose curve at least 0.9, where 1 is the maximum; inactive = score below 0.9;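 for AC50: curve fitted both ways so AC50 may mark viability loss or gain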). Summed up:
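H295R cells prestimulated 48 h with 10 uM forskolin, then exposed 48 h to test chemical (0.1% DMSO final). Viability by MTT (0.5 mg/ml, 4 h, 37 C), absorbance 570/650 nm; percent change versus DMSO, bidirectional fit.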

Assay [8] addresses Luciferin 4-monooxygenase (Photinus pyralis) (UniProt P08659). The assay can be described thus: CCTE_Simmons_QuantiLum_inhib_2: CCTE's Firefly Luciferase Inhibition Assay, Simmons Lab (AID 2283767).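 Note: potency for inhibitors that lower luciferase luminescence relative to DMSO.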 Summed up:
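Eight test concentrations, 5 nM up to 87.5 uM final, preincubated 30min at 37C in the dark with purified luciferase (0.5% DMSO final). Detection reagent (150uM D-luciferin, 147uM dATP, 75uM CoA, pH 7.8) injected per well before kinetic luminescence read; three replicates.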

A short description of assay [9]: ACEA_AR_agonist_AUC_viability: ACEA Biosciences xCELLigence Real-Time Cell Analysis on Androgen Receptor Agonism for Viability (AID 2283775). Summed up: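 22Rv1 cells; impedance growth kinetics; 8-pt 1:4 dilutions from 100 uM top final, ≤0.5% DMSO; n = 2; 80 h read; AUC viability, loss-of-signal vs DMSO.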
Assay [10] in a line: ACEA_AR_antagonist_AUC_viability: ACEA Biosciences xCELLigence Real-Time Cell Analysis on Androgen Receptor Antagonism for Viability (AID 2283776).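 Note: 22Rv1 human prostate cancer cells growing on impedance electrode plates; area under impedance growth curve at 80 h after dosing as viability; hits lower the growth signal relative to DMSO meaning cytotoxicity.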 Summed up:
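Real-time electrical impedance tracks 22Rv1 proliferation after continuous compound exposure (top 100 uM final, 1:4 steps, 8 concentrations). The 80 h area-under-curve serves as the cytotoxicity readout relative to DMSO.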

The target of assay [11] is Cellular tumor antigen p53 (Homo sapiens) (UniProt P04637). Briefly: TOX21_p53_BLA_p3_ratio: Tox21 HCT-116 p53 Agonism Beta-lactamase Assay, Ratio, Phase 3 (AID 2283596). Summed up: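 Cells were seeded at 4000/well, rested 5 h at 37C, then dosed with DMSO compound solutions (217-fold dilution) for 16 h. CCF4-AM substrate was loaded for 2 h at room temperature, and the 460/530 nm emission ratio was fitted for gain of signal versus DMSO.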

For assay [12], the system named is zebrafish Androgen Receptor (AR), gene 100005148. The assay can be described thus: ATG_zfAR_XSP1: Attagene TRANS-FACTORIAL Multi-Species (XSP1) HepG2 Assay for zebrafish Androgen Receptor (AR) (AID 2283771). In outline: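 Gain-of-signal versus DMSO was measured as reporter transcripts quantified by RT-PCR, fluorescent labelling and capillary electrophoresis after 24 h chemical exposure. The cells were HepG2 expressing a chimeric zebrafish AR-GAL4, co-stimulated with 3 nM 6-alpha-fluorotestosterone.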

Assay [13] concerns the target zebrafish Estrogen Receptor (ESR1), esr1 (gene 259252) (UniProt P57717). The assay can be described thus: ATG_zfER1_XSP1: Attagene TRANS-FACTORIAL Multi-Species (XSP1) HepG2 Assay for zebrafish Estrogen Receptor (ESR1) (AID 2283772). In outline:
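Reporter mRNA induction, gauged via RT-PCR/capillary electrophoresis fluorescence relative to DMSO controls, in HepG2 cells transiently carrying GAL4-UAS reporter units; 24 h dosing.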

The test system of assay [14] is zebrafish Estrogen Receptor (ESR2B), gene 317733. Briefly: ATG_zfER2b_XSP1: Attagene TRANS-FACTORIAL Multi-Species (XSP1) HepG2 Assay for zebrafish Estrogen Receptor (ESR2B) (AID 2283773). In outline:
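Human hepatoma HepG2, transiently transfected with multi-reporter units; exogenous zebrafish ESR2B-Gal4 activity measured. Exposure 24 h alongside 3 nM 6-alpha-fluorotestosterone to partly stimulate AR.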

Assay [15] relates to frog Estrogen Receptor (ESR2), gene 100174814. Briefly: ATG_frER2_XSP1: Attagene TRANS-FACTORIAL Multi-Species (XSP1) HepG2 Assay for frog Estrogen Receptor (ESR2) (AID 2283774). In outline:
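Multiplexed TRANS-format reporter assay in human hepatoma HepG2: chimeric nuclear receptor-Gal4 activity reported as mRNA induction at 24 h, detected by fluorescent RT-PCR products on capillary electrophoresis and fitted upward from DMSO baseline.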

Assay [16] concerns frog Estrogen Receptor (ESR1), gene 398734. Briefly: ATG_frER1_XSP1: Attagene TRANS-FACTORIAL Multi-Species (XSP1) HepG2 Assay for frog Estrogen Receptor (ESR1) (AID 2283777). In outline:
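After transient transfection and 24 h compound treatment, total RNA from HepG2 cells was reverse-transcribed, amplified, FAM-labeled and resolved by capillary electrophoresis. Signal increases were fitted against DMSO controls.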

The subject of assay [17] is zebrafish Estrogen Receptor (ESR2A), gene 317734. Briefly: ATG_zfER2a_XSP1: Attagene TRANS-FACTORIAL Multi-Species (XSP1) HepG2 Assay for zebrafish Estrogen Receptor (ESR2A) (AID 2283778). In outline:
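Gain-of-signal reporter transcription readout from GAL4-UAS units in transiently transfected HepG2 cells, 24 h exposure, 3 nM 6-alpha-fluorotestosterone co-present. Detection by RT-PCR with capillary electrophoresis fluorescence.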

The target of assay [18] is chicken Estrogen Receptor (ESR1), ESR1 (gene 396099) (UniProt P06212). The assay can be described thus: ATG_chERa_XSP1: Attagene TRANS-FACTORIAL Multi-Species (XSP1) HepG2 Assay for chicken Estrogen Receptor (ESR1) (AID 2283779). In outline: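 Gain-of-signal reporter transcription, relative to DMSO, was scored in transiently transfected HepG2 cells after a 24 h dose. Fluorescence intensity of amplified, digested reporter cDNA fragments served as the endpoint.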

Assay [19] has as its target Estrogen receptor (Homo sapiens) (UniProt P03372). Briefly: ATG_hERa_XSP1: Attagene TRANS-FACTORIAL Multi-Species (XSP1) HepG2 Assay for human Estrogen Receptor (ESR1) (AID 2283780). In outline:
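Reporter transcripts from multiplexed GAL4-UAS units driven by NR-Gal4 chimeras in transiently transfected HepG2 were measured by RT-PCR with capillary electrophoresis 24 h post-dose, with 3 nM 6-alpha-fluorotestosterone present; gain-of-signal relative to DMSO.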

Assay [20] relates to turtle Estrogen Receptor (ESR1), gene 101933533. Briefly: ATG_trERa_XSP1: Attagene TRANS-FACTORIAL Multi-Species (XSP1) HepG2 Assay for turtle Estrogen Receptor (ESR1) (AID 2283781). Summed up: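 Cell-based chimeric NR-Gal4 transactivation; HepG2; 24 h dosing; mRNA reporter detected by RT-PCR and capillary electrophoresis fluorescence.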

Each structure is given as a SMILES string. Records with an inconclusive call do not appear. Active and inactive are the calls of the source. Rule for the calls, unless noted: active = hit-call score of the fitted dose curve at least 0.9, where 1 is the maximum; inconclusive = response in the unintended direction; inactive = score below 0.9.

Chain of Cellular tumor antigen p53 (Homo sapiens) (P04637 whole entry, looked up): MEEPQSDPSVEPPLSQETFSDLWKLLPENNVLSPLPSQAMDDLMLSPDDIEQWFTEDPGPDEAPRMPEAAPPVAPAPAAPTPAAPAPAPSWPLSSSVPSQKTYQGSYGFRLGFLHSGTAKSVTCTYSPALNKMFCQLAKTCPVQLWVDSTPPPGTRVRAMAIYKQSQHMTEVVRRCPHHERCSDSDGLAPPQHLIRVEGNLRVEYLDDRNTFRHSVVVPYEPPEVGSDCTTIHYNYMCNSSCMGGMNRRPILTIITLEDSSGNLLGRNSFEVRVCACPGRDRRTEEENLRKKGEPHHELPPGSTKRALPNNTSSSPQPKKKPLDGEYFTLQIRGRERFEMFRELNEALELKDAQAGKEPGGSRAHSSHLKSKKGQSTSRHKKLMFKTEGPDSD
Chain of zebrafish Estrogen Receptor (ESR1), esr1 (gene 259252) (P57717 whole entry, looked up, the tested form may be a part): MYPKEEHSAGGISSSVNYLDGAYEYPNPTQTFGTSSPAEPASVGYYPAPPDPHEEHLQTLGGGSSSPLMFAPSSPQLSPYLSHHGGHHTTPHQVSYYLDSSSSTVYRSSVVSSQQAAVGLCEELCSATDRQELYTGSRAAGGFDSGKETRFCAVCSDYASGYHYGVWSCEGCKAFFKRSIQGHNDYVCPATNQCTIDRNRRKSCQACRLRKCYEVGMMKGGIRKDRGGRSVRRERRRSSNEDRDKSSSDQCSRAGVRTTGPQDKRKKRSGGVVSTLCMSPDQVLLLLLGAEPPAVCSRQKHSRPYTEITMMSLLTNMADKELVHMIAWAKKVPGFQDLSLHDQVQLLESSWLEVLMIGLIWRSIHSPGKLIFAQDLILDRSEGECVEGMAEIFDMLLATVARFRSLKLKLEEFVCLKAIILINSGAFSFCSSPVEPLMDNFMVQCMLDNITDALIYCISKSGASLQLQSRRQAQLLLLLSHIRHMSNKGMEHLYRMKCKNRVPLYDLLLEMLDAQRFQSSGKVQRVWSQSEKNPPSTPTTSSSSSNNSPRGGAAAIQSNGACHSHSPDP
Chain of Luciferin 4-monooxygenase (Photinus pyralis) (P08659 whole entry, looked up): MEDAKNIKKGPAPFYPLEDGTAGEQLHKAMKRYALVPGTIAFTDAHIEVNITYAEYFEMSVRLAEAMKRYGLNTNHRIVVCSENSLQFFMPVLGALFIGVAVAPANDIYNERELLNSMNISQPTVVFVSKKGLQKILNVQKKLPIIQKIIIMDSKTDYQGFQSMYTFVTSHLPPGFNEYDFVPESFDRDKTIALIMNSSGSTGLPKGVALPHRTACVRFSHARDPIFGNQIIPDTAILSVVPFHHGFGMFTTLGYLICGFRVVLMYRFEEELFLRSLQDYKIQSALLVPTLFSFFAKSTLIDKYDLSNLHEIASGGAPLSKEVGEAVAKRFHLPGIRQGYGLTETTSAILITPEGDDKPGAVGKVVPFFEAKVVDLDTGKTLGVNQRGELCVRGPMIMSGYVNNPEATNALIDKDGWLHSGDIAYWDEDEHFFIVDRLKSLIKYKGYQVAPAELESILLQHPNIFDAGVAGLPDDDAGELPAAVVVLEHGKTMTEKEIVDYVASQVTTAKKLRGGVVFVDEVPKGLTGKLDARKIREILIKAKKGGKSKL
Chain of chicken Estrogen Receptor (ESR1), ESR1 (gene 396099) (P06212 whole entry, looked up, the tested form may be a part): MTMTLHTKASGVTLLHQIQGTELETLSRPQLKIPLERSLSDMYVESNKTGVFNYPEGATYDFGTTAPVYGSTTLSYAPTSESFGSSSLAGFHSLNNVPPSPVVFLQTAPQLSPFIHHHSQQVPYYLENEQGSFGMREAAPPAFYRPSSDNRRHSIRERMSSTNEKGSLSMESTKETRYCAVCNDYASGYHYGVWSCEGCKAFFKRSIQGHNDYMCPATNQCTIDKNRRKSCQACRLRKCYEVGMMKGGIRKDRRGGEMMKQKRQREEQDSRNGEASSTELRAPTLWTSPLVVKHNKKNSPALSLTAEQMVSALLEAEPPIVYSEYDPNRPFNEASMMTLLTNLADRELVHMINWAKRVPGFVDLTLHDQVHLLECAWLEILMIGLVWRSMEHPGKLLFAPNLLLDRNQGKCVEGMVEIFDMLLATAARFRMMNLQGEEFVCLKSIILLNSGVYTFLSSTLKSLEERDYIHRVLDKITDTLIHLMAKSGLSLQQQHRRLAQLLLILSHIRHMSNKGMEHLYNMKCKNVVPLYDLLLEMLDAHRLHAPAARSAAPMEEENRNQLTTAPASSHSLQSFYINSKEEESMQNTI
Chain of Estrogen receptor (Homo sapiens) (P03372 whole entry, looked up, the tested form may be a part): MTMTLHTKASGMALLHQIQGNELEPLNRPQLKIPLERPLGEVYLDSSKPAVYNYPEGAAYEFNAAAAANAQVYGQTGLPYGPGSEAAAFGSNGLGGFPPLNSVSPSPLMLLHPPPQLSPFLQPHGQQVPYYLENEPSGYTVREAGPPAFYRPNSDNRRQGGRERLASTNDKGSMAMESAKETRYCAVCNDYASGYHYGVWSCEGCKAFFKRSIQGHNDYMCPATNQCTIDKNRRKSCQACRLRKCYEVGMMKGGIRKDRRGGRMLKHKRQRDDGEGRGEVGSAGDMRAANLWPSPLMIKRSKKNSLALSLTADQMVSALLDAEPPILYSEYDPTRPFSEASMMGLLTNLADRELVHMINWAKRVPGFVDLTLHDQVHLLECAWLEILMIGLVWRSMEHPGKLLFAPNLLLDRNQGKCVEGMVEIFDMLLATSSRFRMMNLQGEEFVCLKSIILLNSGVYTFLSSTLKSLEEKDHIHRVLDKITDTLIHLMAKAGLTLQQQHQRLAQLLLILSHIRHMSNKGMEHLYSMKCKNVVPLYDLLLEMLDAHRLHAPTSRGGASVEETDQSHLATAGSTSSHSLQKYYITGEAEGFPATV

Take `c1ccc(B(c2ccccc2)c2ccccc2)cc1`: the compound was classed as inactive in assay [1], in assay [2], in assay [3], in assay [4], in assay [9] and in assay [10]. Further, the AC50 in assay [5] was 29200 nM (active); in assay [6], 90100 nM (active); in [7], 50000 nM (active); in [8], 53800 nM (active).

Take `O=S(=O)(O)c1ccc2ccccc2c1`: the result in [1], in [2], in assay [3], in assay [4], in assay [9] and in assay [10] was inactive.

For `Nc1cc(Cl)c(N)c(Cl)c1`, the compound was classed as inactive in assay [1] and in assay [4].

As for `Cc1cc(C)cc(O)c1`, the result in [11], in assay [2], in [4] and in assay [10] was inactive.

Take `CN(C)Cc1ccccc1O`: the compound was called inactive in assay [1], in [2], in assay [3], in [4] and in assay [10].

With `O=C(C=Cc1ccccc1)OCC=Cc1ccccc1`, the result in assay [11], in assay [3] and in assay [4] was inactive.

As for `C(=C(c1ccccc1)c1ccccc1)c1ccccc1`, the call in assay [1], in assay [2], in assay [3], in [12], in assay [10] and in assay [16] was inactive. Also, in assay [17], the result was inactive. Besides, the AC50 is 272 nM (active) in assay [13]; 50.4 nM (active) in assay [14]; 24.9 nM (active) in assay [15]; 198 nM (active) in assay [18]; 33.6 nM (active) in assay [19]; 20.8 nM (active) in assay [20].

Consider `CCCCCCS`, for which, in assay [7], the compound was called inactive.

For the compound `CCCCCCOC(=O)c1ccccc1`, the compound was called inactive in assay [1], in [2], in [3], in [4] and in assay [9].

On to `CC/C=C\CCOC(C)=O`, for which the result in assay [11], in assay [2], in assay [4], in assay [9] and in assay [10] was inactive.

As to `CC(C)OC(=O)c1ccccc1C(=O)OC(C)C`, the compound was classed as inactive in assay [7], in [9] and in [10].

For the compound `[Co]`, the compound was called inactive in assay [9].

With `O=C(OCCOCCOCCOC(=O)c1ccccc1)c1ccccc1`, the AC50 in assay [2] is 82100 nM (active); in assay [10], 195 nM (active). Further, the compound was called inactive in assay [3] and in assay [4].

Take `CC(=O)Nc1ccc(N=Nc2cc(C)ccc2O)cc1`: in assay [7], the call was inactive.

`CCCCCCCOC(=O)c1ccccc1C(=O)OCCCCCCC`: the call in [7] was inactive.

Take `CCCCC(CC)COP(=O)(O)OCC(CC)CCCC` (stereo not drawn): the result in [10] was inactive.

Regarding `Nc1ccc(Oc2cccc(Oc3ccc(N)cc3)c2)cc1`, the result in assay [7] was inactive.

Take `Cc1cccc(N(C)C)c1`: in assay [7], the call was inactive.

Take `CCCCCCC(C)OC(=O)CCCCC(=O)OC(C)CCCCCC` (stereo not drawn): the compound was classed as inactive in assay [10].
